Compound activity from PubChem BioAssay.
USP1-UAF1 inh = inhibitors of human USP1/UAF1 deubiquitinase; AID 743255; O94782; hit rate 0.23% among 390,000; recombinant USP1/UAF1, Ub-Rhodamine cleavage fluorescence; Potency, µM (series often up to 57.1 µM), for the others: at the highest dose activity change, negative = inhibition, most hits filed as inhibitors; also: % is scaled to controls: 0 for no effect and ±100 for the full control effect; nearly all actives have a fitted effect of over 60% in size
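USP1/UAF1 complex (1 nM) preincubated 15 min at room temperature with compound, then Ub-Rho substrate (150 nM final) added. Kinetic fluorescence at 480/540 nm over 6 reads at 60 s intervals; 50 mM HEPES pH 7.8, 0.5 mM EDTA, 0.1 mg/ml BSA, 1 mM TCEP, 0.01% Tween-20.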
EPAC2 agonist = activates human EPAC2 exchange factor; hit rate 0.079% among 360,000; Q8WZA2; AID 720711; Potency, µM (highest dose often 154 µM), without a hit: at the highest dose activation, most hits filed as activators; EPAC2 activation, biochemical qHTS; response scale: 100% = 6.5 mM cAMP response; also: nearly all actives have a fitted effect of over 50% in size
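Setup: EPAC2 100 nM, labeled Rap1B complex 250 nM, free GDP 50 uM. Compound titrations pinned in, brief spin, 5 min room temperature incubation. Kinetic fluorescence read over 30 min, normalized to 6.5 mM cAMP.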
EPAC2 antag = EPAC2 (human) antagonism. Q8WZA2. EPAC2 GEF exchange of Rap1B-BODIPY-GDP, fluorescence. Potency, µM (titrated, usually from 114 µM), without a hit: at the highest dose activity, negative = inhibition, most hits filed as inhibitors. hit rate 0.18% among 360,000. AID 720708; also: % is scaled to controls: 0 for no effect and ±100 for the full control effect; nearly all actives have a fitted effect of over 45% in size
ALOX12 inh = inhibitors of human 12S-lipoxygenase ALOX12 | purified 12hLO, xylenol orange hydroperoxide absorbance | Potency, µM (series often up to 108 µM), inactives show top-dose activity change, negative = inhibition, hits mostly inhibitors | hit rate 1.1% among 580,000; also: % is scaled to controls: 0 for no effect and ±100 for the full control effect
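Purified human 12hLO (150 nM final) in 25 mM Hepes, 0.01% Triton X-100, pH 7.0 was preincubated 15 min at room temperature with compound. Then 40 uM arachidonic acid was added, 30 min. Hydroperoxide was read by Fe-XO absorbance ratio 573/405 nm.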
EPAC1 agonist = activates human EPAC1 exchange factor | O95398 | Potency, µM (top dose mostly 154 µM), without a hit: at the highest dose activation, hits mostly activators | hit rate 0.073% among 360,000 | EPAC1 agonist qHTS, biochemical assay; response scale: 100% = response to 6.5 mM cAMP; also: nearly all actives have a fitted effect of over 60% in size
Target sequence (O95398 whole entry, looked up): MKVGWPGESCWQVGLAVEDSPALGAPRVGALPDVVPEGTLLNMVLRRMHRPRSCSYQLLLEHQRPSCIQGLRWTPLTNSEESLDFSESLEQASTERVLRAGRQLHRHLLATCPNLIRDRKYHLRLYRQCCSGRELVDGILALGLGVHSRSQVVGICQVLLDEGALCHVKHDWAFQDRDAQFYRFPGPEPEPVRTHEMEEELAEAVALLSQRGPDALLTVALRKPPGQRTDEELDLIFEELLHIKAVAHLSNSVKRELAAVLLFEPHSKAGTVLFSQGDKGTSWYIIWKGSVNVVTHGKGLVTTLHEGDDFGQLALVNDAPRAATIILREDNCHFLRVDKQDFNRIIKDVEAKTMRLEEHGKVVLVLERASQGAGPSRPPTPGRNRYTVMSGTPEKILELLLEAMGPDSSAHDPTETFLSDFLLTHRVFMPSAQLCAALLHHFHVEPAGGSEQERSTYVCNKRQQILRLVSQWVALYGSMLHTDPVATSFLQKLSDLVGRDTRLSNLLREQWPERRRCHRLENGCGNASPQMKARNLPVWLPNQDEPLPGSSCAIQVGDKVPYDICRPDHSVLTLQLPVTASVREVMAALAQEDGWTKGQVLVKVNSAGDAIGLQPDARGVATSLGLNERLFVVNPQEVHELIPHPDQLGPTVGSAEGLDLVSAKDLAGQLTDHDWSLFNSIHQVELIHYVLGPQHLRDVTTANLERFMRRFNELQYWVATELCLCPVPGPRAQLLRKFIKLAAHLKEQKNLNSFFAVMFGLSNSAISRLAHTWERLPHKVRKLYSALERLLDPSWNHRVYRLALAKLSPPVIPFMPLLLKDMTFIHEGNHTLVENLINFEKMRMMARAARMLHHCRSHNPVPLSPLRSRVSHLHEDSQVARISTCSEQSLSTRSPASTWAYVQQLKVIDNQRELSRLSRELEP
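Normalized to 6.5 mM cAMP, activity reflects EPAC1-catalysed release of BODIPY-GDP from Rap1B, followed kinetically over 30 min at 480 nm excitation, 540 nm emission. Reaction contained 100 nM EPAC1, 250 nM Rap1B-BODIPY-GDP, 50 uM GDP.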
EPAC1 antag = EPAC1 (human) antagonism; EPAC1 GEF assay, Rap1b-BODIPY-GDP exchange fluorescence; Potency, µM (doses to about 115 µM), for inactives: at the top dose activity change, negative = inhibition, most hits filed as inhibitors; hit rate 0.14% among 360,000; AID 720709;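 also: plate controls were vehicle for no effect and positive control for full effect; nearly all actives have a fitted effect of over 50% in size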
Starred values were filed as active, the others as inactive; ? = inconclusive; . = no result given; [ ] = remark or other dose. This is a sample that favours compounds with a hit; in the whole collection about 1.3% have one here. Calls follow the shape of the dose curve; as a rule, active = well fitted curve in the direction sought with a large enough effect; inconclusive = small, poorly fitted or top-dose-only effect, or another doubt; inactive = no such curve, though single readings can be large; an effect the other way counts as inactive or inconclusive. Potency is read from the fitted curve at half-maximal effect.

SMILES | USP1-UAF1 inh | EPAC2 agonist | EPAC2 antag | ALOX12 inh | EPAC1 agonist | EPAC1 antag
COCCNC(=S)N/N=C(\C)c1ccc(Cl)c(Cl)c1Cl | -17% | 3% | -4% | 40µM* | -1% | -13%
O=C(O)CC(C(=O)O)N1C(=O)/C(=C/c2ccc(-c3nc4ccccc4s3)o2)SC1=S (centres undefined) | 28µM* | 13% | -18% | 16µM* | 5% | 12%
Cc1ccc2[nH]c(C)c(/C=C/c3cc[n+](C)cc3)c2c1 | ? | ? | 43% | ? | ? | 56%
O=C(O)c1ccc(Nc2nc(-c3cc4ccccc4oc3=O)cs2)cc1O | -26% | 10% | 4% | 40µM* | 29% | ?
CN(C(=O)Nc1ccccc1F)C(c1ccc(Cl)cc1)c1nccn1C (centres undefined) | . | . | . | 38% | . | .
Cn1c2c(c(=O)n(C)c1=O)C(c1ccc(O)cc1)C1=C(CC(C)(C)CC1=O)N2 (centres undefined) | . | . | . | -27% | . | .
COC(=O)C(CC(CC(C(=O)OC)C(=O)OC)(C(=O)OC)C(=O)OC)C(=O)OC | . | . | . | 2% | . | .
Cc1cc(NS(=O)(=O)c2ccc(NC(=S)NC(=O)c3cccc(S(=O)(=O)N(C)C)c3)cc2)no1 | -22% | -4% | 10% | ? | -12% | -14%
CCCCCCn1c(SCc2ccc(F)cc2)nc2c1c(=O)[nH]c(=O)n2C | . | . | . | -2% | . | .
NC(=S)NN=C1CCCCCCCCCC1 | -5% | 8% | -1% | 45µM* | 3% | -21%
COc1ccc(CCNC(=O)c2ccc([N+](=O)[O-])cc2)cc1 | -11% | 10% | 2% | -24% | 5% | -6%
COCCOC(=O)C(C#N)c1nc2ccccc2nc1N1CCN(Cc2ccccc2)CC1 (centres undefined) | 5% | 10% | ? | . | 5% | -13%
CC1CCc2c(sc3nc(SCC(=O)O)n(-c4ccccc4)c(=O)c23)C1 (centres undefined) | -18% | -2% | -14% | 0% | ? | 89µM*
O=C(O)c1cc2c(s1)-c1ccccc1CC2 | -4% | -4% | 2% | -3% | -2% | 27%
O=C(NS(=O)(=O)c1ccc2ccc(S(=O)(=O)NCCSc3ccccc3)cc2c1)c1cccc2ccccc12 | . | 3% | ? | ? | -1% | 56µM*
O=C(NC(C1CC1)C1CC1)c1ccnc(Cl)c1 | . | . | . | -10% | . | .
COc1cccc(/C=C(/C#N)C(=O)c2c(Cl)cccc2Cl)c1OC | . | . | . | 20µM* | . | .
Cc1ccc(S(=O)(=O)N2CCN(Cc3cc(=O)oc4cc(O)c(Cl)cc34)CC2)cc1 | . | . | . | 45µM* | . | .
O=C(NCCc1ccc(Cl)cc1)c1ccc2c(=O)[nH]c3c(C(=O)NCC4CCCO4)sc(=S)n3c2c1 (centres undefined) | . | . | . | 50µM* | . | .
COc1cccc(Cn2c(=O)c3ccccc3n3nc(C)cc23)c1 | -23% | 14% | 50µM* | -1% | 15% | -5%
COC(=O)C1(Cc2ccccc2)NC(c2ccc(F)cc2)C2C(=O)N(C)C(=O)C21 (centres undefined) | -13% | 7.9µM* | -2% | 0% | -8% | 11%
O=C(CN(CC(=O)Nc1ccc(F)cc1)CC(=O)Nc1ccc(F)cc1)Nc1ccc(F)cc1 | . | . | . | 13µM* | . | .
Cc1ccc(-n2cccc2/C=C2/C(=N)N3C(=NC2=O)SN=C3S(C)(=O)=O)cc1Cl | -25% | -4% | -10% | 14µM* | -3% | ?
Nc1nc2c(s1)C(c1ccccc1Cl)CC(=O)N2 (centres undefined) | . | . | . | 20µM* | . | .
Cc1nc(-c2ccc(S(=O)(=O)Nc3ccc(F)cc3F)cc2)co1 | . | . | . | -17% | . | .
SMILES | USP1-UAF1 inh | EPAC2 agonist | EPAC2 antag | ALOX12 inh | EPAC1 agonist | EPAC1 antag
COc1cc(OC)c(/C=C(/C#N)c2cccc(C(F)(F)F)c2)c(OC)c1 | . | . | . | -9% | . | .
CCN1CCN(CCNC(=O)c2cc(-c3ccc(Cl)cc3)cn2CC)CC1 | . | . | . | -9% | . | .
Cc1cc(C)c2nc(NNC(=O)c3cc(=O)c4ccccc4o3)sc2c1 | 28µM* | -1% | 6% | ? | -26% | -1%
CCOC(=O)c1cc2cc(C(=O)O)ccc2[nH]1 | . | . | . | 16µM* | . | .
Cc1ccc(C(=O)c2cc(O)c(O)c([N+](=O)[O-])c2)cc1 | . | . | . | 0.054µM* | . | .
Cc1nc2sc3c(O)cc(=O)[nH]c3c2c(C)c1C | -18% | 6% | -2% | 3% | 12% | 0%
Cc1ccc(S(=O)(=O)NCCO)cc1C(=O)O | . | . | . | 12% | . | .
Cn1c(=O)[nH]c(=O)c2c1nc(SCC(=O)c1ccccc1)n2Cc1ccccc1 | . | . | . | -17% | . | .
CCCC(=O)N1CCN(c2ccc(NC(=S)NC(=O)c3cccc(C)c3)cc2)CC1 | -22% | 10% | -3% | 16µM* | 4% | -14%
CCSc1oc(-c2ccc(F)cc2)nc1S(=O)(=O)c1ccc(F)cc1 | . | . | . | -8% | . | .
O=C(c1cc(-c2ccc(F)cc2)nc2ccccc12)N1CCC(Cc2nncn2CC2CC2)CC1 | . | . | . | 4% | . | .
Clc1ccccc1N/N=C/c1ccc2c(c1)OCO2 | -9% | 20% | 1% | 35µM* | 13% | 2%
COc1ccccc1CN1CCCn2nc(C)c(-c3ccccc3C(N)=O)c21 | . | . | . | -3%[176 µM] | . | .
O=S(=O)(N1CC=C(c2c[nH]c3cc(F)ccc23)CC1)N1CCCCCC1 | . | . | . | 16µM* | . | .
CCCNC(=O)NC(=O)CNc1cccc(C)c1C(=O)OC | . | . | . | 0% | . | .
CCOC(=O)/C(=C\c1ccc(N2CCC(c3ccccc3)=N2)cc1)C(C)=O | 28µM* | 100µM* | 169% | -6% | ? | 11%
CC(C)[C@H](NS(=O)(=O)c1ccccc1)C(=O)OCC(=O)N1N=C(c2ccc(Cl)cc2)CC1c1ccco1 (some centres undefined) | -12% | 12% | -3% | 40µM* | 8% | -14%
CC(C)Nc1nc(NC(N)=S)nc(NC(C)(C)C)n1 | ? | 19% | -9% | 45µM* | -4% | 5%
Cc1cc(O)c(Sc2ncn[nH]2)cc1NS(=O)(=O)c1ccc(Cl)cc1 | -20% | -3% | -4% | ? | 9% | 2%
CC1=Nc2ccc(C)cc2/C1=C/c1c(N)n2c(S(=O)(=O)C(C)C)nsc2nc1=O | -25% | -11% | -5% | ? | -22% | 50µM*
CCc1nnc(NC(=O)CSc2sc3c(O)cc(=O)[nH]c3c2C#N)s1 | -26% | 10% | 0% | -23% | 7% | ?
CCNC(=O)c1cc(-c2ccc(OC)cc2OC)nc2ccccc12 | . | . | . | 8.9µM* | . | .
CC(NCc1ccc(-c2ccccc2F)o1)c1ccccc1 (centres undefined) | . | . | . | 57% | . | .
CN1C(=O)C(n2ccc3ccccc32)c2cc(Cl)ccc21 (centres undefined) | . | . | . | -14% | . | .
